Experimental data reported in PubChem BioAssay AID1159580 (chemical genetic matrix, 2015).
In all, about 5,500 compounds went through this assay and about 2,000 (36%) were called active. About 18% were inconclusive and are not listed. Cut-off read from the data, not from the text of the source: active = normalized growth mostly below about 0.91 (no sharp cut-off); inconclusive = no clear call, values can overlap the other calls; inactive = mostly above about 0.92. The list shows a part of the results.

Assay: chemical genetic growth profiling, strain panel (AID 1159580);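 note: tested at 20 µM; growth read once vehicle control cultures reached saturation at 30 °C; 1 = growth at the plate median or of vehicle wells; lower values mean less growth of the strain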
Conditions: S. cerevisiae deletion strains, growth OD

Measured: normalized growth

Cc1ccc(-c2nc(NS(=O)(=O)c3cccc4nonc34)sc2C)cc1Cl
inactive: locus YAR019C, strain CDC15, stronger effect = lower value 0.965 | locus YBL105C, strain PKC1, stronger effect = lower value 0.972 | locus YBR135W, strain CKS1, stronger effect = lower value 0.967 | locus YBR136W, strain MEC1, stronger effect = lower value 0.973 | locus YBR160W, strain CDC28, stronger effect = lower value 0.959 | locus YDL017W, strain CDC7, stronger effect = lower value 0.97 | locus YDL028C, strain MPS1, stronger effect = lower value 0.976 | locus YDL101C, strain DUN1, stronger effect = lower value 0.962 | locus YDL108W, strain KIN28, stronger effect = lower value 0.975 | locus YDL132W, strain cdc53, stronger effect = lower value 0.964 | locus YDL214C, strain PRR2, stronger effect = lower value 0.984 | locus YDR052C, strain DBF4, stronger effect = lower value 0.972 | locus YDR054C, strain cdc34, stronger effect = lower value 0.961 | locus YDR226W, strain ADK1, stronger effect = lower value 0.97 | locus YDR477W, strain SNF1, stronger effect = lower value 0.975 | locus YER123W, strain YCK3, stronger effect = lower value 1 | locus YER133W, strain GLC7, stronger effect = lower value 0.994 | locus YFL009W, strain cdc4, stronger effect = lower value 0.972 | locus YFL029C, strain CAK1, stronger effect = lower value 0.946 | locus YFR003C, strain YPI1, stronger effect = lower value 0.965 | locus YFR019W, strain FAB1, stronger effect = lower value 0.997 | locus YFR028C, strain CDC14, stronger effect = lower value 0.964 | locus YGR040W, strain KSS1, stronger effect = lower value 0.962 | locus YGR052W, strain FMP48, stronger effect = lower value 1.07 | locus YGR092W, strain DBF2, stronger effect = lower value 0.991 | locus YHR030C, strain SLT2, stronger effect = lower value 1.06 | locus YHR079C, strain IRE1, stronger effect = lower value 1.07 | locus YHR082C, strain KSP1, stronger effect = lower value 1.09 | locus YHR205W, strain SCH9, stronger effect = lower value 0.981 | locus YIL147C, strain SLN1, stronger effect = lower value 0.972 | locus YJL095W, strain BCK1, stronger effect = lower value 1.06 | locus YJL128C, strain PBS2, stronger effect = lower value 0.975 | locus YJL157C, strain FAR1, stronger effect = lower value 0.999 | locus YJR016C, strain ILV3, stronger effect = lower value 0.972 | locus YJR066W, strain TOR1 (second series), stronger effect = lower value 0.985 | locus YJR066W, strain TOR1, stronger effect = lower value 1.1 | locus YKL048C, strain ELM1, stronger effect = lower value 0.981 | locus YKL067W, strain YNK1, stronger effect = lower value 1 | locus YKL101W, strain HSL1, stronger effect = lower value 0.967 | locus YKL193C, strain SDS22, stronger effect = lower value 0.968 | locus YKL203C, strain TOR2, stronger effect = lower value 1.04 | locus YLR113W, strain HOG1, stronger effect = lower value 0.963 | locus YLR133W, strain CKI1, stronger effect = lower value 0.978 | locus YLR403W, strain SFP1, stronger effect = lower value 0.985 | locus YML070W, strain DAK1, stronger effect = lower value 0.987 | locus YMR001C, strain CDC5, stronger effect = lower value 0.967 | locus YMR205C, strain PFK2 (second series), stronger effect = lower value 0.981 | locus YMR277W, strain FCP1, stronger effect = lower value 0.975 | locus YNL006W, strain LST8, stronger effect = lower value 0.967 | locus YNL020C, strain ARK1, stronger effect = lower value 0.978 | locus YNL161W, strain CBK1, stronger effect = lower value 0.959 | locus YNL183C, strain NPR1, stronger effect = lower value 1.01 | locus YNL207W, strain RIO2, stronger effect = lower value 0.953 | locus YNL222W, strain SSU72, stronger effect = lower value 0.947 | locus YNL307C, strain MCK1 (second series), stronger effect = lower value 0.984 | locus YOL078W, strain AVO1, stronger effect = lower value 0.951 | locus YOL136C, strain PFK27, stronger effect = lower value 0.999 | locus YOR061W, strain CKA2, stronger effect = lower value 0.988 | locus YOR119C, strain RIO1, stronger effect = lower value 1.03 | locus YOR231W, strain MKK1, stronger effect = lower value 1.01 | locus YOR329C, strain SCD5, stronger effect = lower value 0.973 | locus YPL031C, strain PHO85, stronger effect = lower value 0.993 | locus YPL153C, strain RAD53, stronger effect = lower value 0.992 | locus YPL204W, strain HRR25, stronger effect = lower value 0.991 | locus YPL209C, strain IPL1, stronger effect = lower value 0.951 | locus YPL256C, strain CLN2, stronger effect = lower value 1.01 | locus YPR025C, strain CCL1, stronger effect = lower value 0.97 | locus YPR106W, strain ISR1, stronger effect = lower value 0.963 | locus YPR111W, strain DBF20, stronger effect = lower value 0.953 | strain NNK1, stronger effect = lower value 0.971 | strain TSCII, stronger effect = lower value 0.956
